Chronic BCR inh – blocks chronic active B-cell receptor signaling; ABC-DLBCL IkBa-CBG/CBR reporter, luminescence ratio, 4 h; 340,000 tested, 0.05% active; Potency, µM (series often up to 46.1 µM), inactives show at the top dose activity change, negative = inhibition, actives largely listed as inhibitors; AID 493014; active = well fitted inhibition curve with a large enough effect in the signal ratio, with a control signal flat, not every such curve was filed as active; inconclusive = small, poorly fitted or top-dose-only effect, or effect the other way, or a change in a side signal; the % refers to the signal ratio;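 note: plate controls were basal doxycycline-induced cells for no effect and cells given 10 µM MG132 for full effect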
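Doxycycline induced both beetle luciferases in TMD8 lymphoma cells; IKK-driven degradation limits the IkappaBalpha-fused green signal, while red luminescence normalises for cell number and nonspecific effects. Compounds tested up to 46 uM, 4 hrs.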
uPA generation – cell surface uPA generation inhibition. AID 540303. Potency, µM (series often up to 38.3 µM), for the others: at the top dose activity change, negative = inhibition, usual class: inhibitors. cell surface uPA generation assay, qHTS. 330,000 tested, 0.31% active; active = well fitted inhibition curve with a large enough effect; inconclusive = small, poorly fitted or top-dose-only effect; inactive = no such curve, though single readings can be large or run the other way; tested in mouse RAW 264.7 cells; note: nearly all actives have a fitted effect of over 55% in size
RGS4 inh – blocks human RGS4-accelerated GTP hydrolysis | AID 504845 | 390,000 tested, 0.039% active | Potency, µM (doses to about 114 µM), inactives show at the top dose activity change, negative = inhibition, most hits filed as inhibitors | P49798 | Transcreener GDP fluorescence polarization, RGS4-accelerated GTP hydrolysis; note: nearly all actives have a fitted effect of over 75% in size
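MLSMR compounds (23 nl, pin-transferred) preincubated 10 min at room temperature with a 500nM (2x) first reagent, then RGS4 at 900nM (2x) plus Transcreener GDP mix added; fluorescence polarization (620/688 nm) read before and after 90 min at 30 °C.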
Eya2 phos inh – Eya2 (human) phosphatase inhibition. O00167. recombinant Eya2, OMFP fluorescence dephosphorylation (OMFP is methylfluorescein phosphate). Potency, µM (series often up to 76.9 µM), inactives show at the highest dose activity, negative = inhibition, actives largely listed as inhibitors. 330,000 tested, 0.006% active
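Eya2 protein (added as 0.2 uM solution) was preincubated with compound for 10 min at ambient temperature in 50 mM HEPES pH 7.5, 50 mM NaCl, 5 uM MgCl2, 0.05% BSA, 1 mM DTT. OMFP (added at 50 uM) then reacted 10 min; fluorescence read at 485/525 nm.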
USP2a inh – blocks human ubiquitin-specific protease USP2a; Potency, µM (top dose mostly 38.3 µM), for the others: top-dose activity change, negative = inhibition, hits mostly inhibitors; USP2 core, Ub-CHOP2 coupled fluorogenic reporter, 485/531; AID 463254; O75604; 330,000 tested, 0.01% active;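 note: plate controls were DMSO wells for no effect and full inhibition by NEM control for full effect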
Target sequence (O75604 whole entry, looked up): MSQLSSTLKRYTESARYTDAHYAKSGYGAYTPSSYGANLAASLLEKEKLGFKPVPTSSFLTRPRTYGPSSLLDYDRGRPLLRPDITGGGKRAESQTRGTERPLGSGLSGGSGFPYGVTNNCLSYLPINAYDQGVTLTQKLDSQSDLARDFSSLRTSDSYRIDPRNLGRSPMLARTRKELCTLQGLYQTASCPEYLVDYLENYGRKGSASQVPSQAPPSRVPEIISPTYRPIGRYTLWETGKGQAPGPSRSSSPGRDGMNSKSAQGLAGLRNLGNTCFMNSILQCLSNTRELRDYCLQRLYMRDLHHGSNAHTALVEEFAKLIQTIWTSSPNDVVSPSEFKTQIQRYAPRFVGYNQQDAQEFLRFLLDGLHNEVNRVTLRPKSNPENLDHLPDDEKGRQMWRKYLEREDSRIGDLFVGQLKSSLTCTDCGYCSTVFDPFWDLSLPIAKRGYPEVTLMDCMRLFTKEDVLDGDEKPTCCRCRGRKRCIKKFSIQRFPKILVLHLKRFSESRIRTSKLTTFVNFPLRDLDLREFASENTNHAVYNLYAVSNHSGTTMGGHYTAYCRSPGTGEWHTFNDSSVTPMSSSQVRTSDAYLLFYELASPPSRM
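USP2 core (10nM final) preincubated 30min RT with compound in 20mM Tris-HCl pH 8.0, 2mM CaCl2, 2mM beta-mercaptoethanol, 0.05% CHAPS; 25nM Ub-CHOP2 plus 25nM reporter substrate added, fluorescence (Ex485/Em531) read after 60min.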
KAT2A inh – inhibitors of human GCN5L2 histone acetyltransferase; Q92830; 390,000 tested, 0.21% active; GCN5L2 HAT assay, ThioGlo1 CoA-SH fluorescence; Potency, µM (doses to about 58.9 µM), for the others: at the highest dose activity change, negative = inhibition, actives largely listed as inhibitors
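Fluorescence readout, Ex340nm/Em540nm: ThioGlo1 (50uM final) reacts with free CoA thiol released as 20nM GCN5L2 acetylates H3(1-25) peptide (75uM) using acetyl-CoA (70uM). Compound and enzyme sat 15 min beforehand; 20 min room-temperature reaction.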
An asterisk follows results filed as active; ! = not active in a repeat; [ ] = another dose, or the depositor's remark. Hits are enriched below; roughly 0.52% of the tested compounds scored in any of these assays. Unless noted, calls come from the whole dose curve; as a rule, active = well fitted curve in the direction sought with a large enough effect; inconclusive = small, poorly fitted or top-dose-only effect, or another doubt; inactive = no such curve, though single readings can be large; an effect the other way counts as inactive or inconclusive. Unless noted, % is set by controls: 0 for no effect and ±100 for the full control effect; potency is the fitted concentration of half-maximal effect.

Results for CSC1=NS(=O)(=O)c2c(C)nn(C)c2S1 ?
Chronic BCR inh: 13%; uPA generation: 2%; RGS4 inh: inconclusive; Eya2 phos inh: -1%; USP2a inh: 0%; KAT2A inh: 28µM*

Results for COC(=O)C1[C@@H](OC)C(OC(=O)COc2ccc(OC)cc2)C[C@@H]2CN3CCc4c([nH]c5cc(OC)ccc45)[C@H]3C[C@H]12 (some centres undefined) ?
KAT2A inh: -6%

Results for CC(C)N1CCC(N2CCN(CCCn3cccn3)CC2CCO)CC1 (centres undefined) ?
Chronic BCR inh: 6%; uPA generation: 1%; RGS4 inh: -2%; Eya2 phos inh: 7%; USP2a inh: 0%; KAT2A inh: 4%

How did CCOC(=O)c1ccc(N=c2sc(C(=O)OC)cc(=O)n2Cc2ccco2)cc1 do in these assays?
Chronic BCR inh: inconclusive; uPA generation: 6.3µM*; RGS4 inh: -36%; Eya2 phos inh: 1%; USP2a inh: 1%; KAT2A inh: -2%

What do the screens show for `N#C/C(=C\c1cccc(NC(=O)c2ccccc2Cl)c1)C(=O)NCCc1ccccc1`?
Chronic BCR inh: 21µM*; uPA generation: -3%; RGS4 inh: -22%; Eya2 phos inh: 2%; USP2a inh: 4%; KAT2A inh: -22%

Results for Cc1ccc(C(=O)NCCc2cccs2)cc1 ?
Chronic BCR inh: inconclusive; uPA generation: 5µM*; RGS4 inh: 11%[11.4 µM]; Eya2 phos inh: -4%; USP2a inh: 3%; KAT2A inh: -3%

What do the screens show for `COC(=O)c1c(NC(=O)C2c3ccccc3Oc3ccccc32)sc2c1CCC(C(C)(C)C)C2` (centres undefined)?
RGS4 inh: 3%; KAT2A inh: -7%

Results for CN(C)c1ccc(-c2cc(N(C)Cc3ccco3)ncn2)cc1 ?
KAT2A inh: -15%

How did O=c1c(Br)c(Br)cnn1-c1ccccc1 do in these assays?
Chronic BCR inh: inconclusive; uPA generation: 2%; RGS4 inh: 5%; Eya2 phos inh: 8%; USP2a inh: 0%; KAT2A inh: -6%

How did CC(C)(N)C(=O)N[C@@H](Cc1cnc[nH]1)C(=O)N[C@H](Cc1ccc2ccccc2c1)C(=O)N[C@H](Cc1ccccc1)C(=O)N[C@@H](CCCCN)C(N)=O do in these assays?
KAT2A inh: 20%

Results for CCOC(=O)c1c(NC(=O)CSc2nnc(Cc3ccccc3)o2)sc(C(C)=O)c1C ?
Chronic BCR inh: -3%; RGS4 inh: 0%; Eya2 phos inh: -16%; USP2a inh: 1%; KAT2A inh: -4%

What do the screens show for `C=CCc1ccc(OCCOc2ccc(/C=N/n3cnnc3)cc2OCC)c(OC)c1`?
Chronic BCR inh: 23µM*; uPA generation: 2%; RGS4 inh: -17%[11.4 µM]; Eya2 phos inh: -20%; USP2a inh: -6%; KAT2A inh: 1%

Results for CCOC(=O)c1c(NC(=O)C(C)Sc2cn(CCNC(=O)c3ccccc3OC)c3ccccc23)sc2c1CCC2 (centres undefined) ?
RGS4 inh: 12%; KAT2A inh: -12%

What do the screens show for `CCOC(=O)C(C)Oc1cccc2c(=O)n(CC(=O)NCc3ccc(F)cc3)ccc12` (centres undefined)?
Chronic BCR inh: inconclusive; uPA generation: 0.32µM*; RGS4 inh: -7%; Eya2 phos inh: 9%; USP2a inh: 10%; KAT2A inh: 4%

What do the screens show for `C(=C\c1ccco1)/c1nc2ccccc2[nH]1`?
Chronic BCR inh: inconclusive; uPA generation: 7.1µM*; RGS4 inh: -40%; Eya2 phos inh: 3%; USP2a inh: 1%; KAT2A inh: -23%

How did COc1ccc2oc(C(=O)Nc3ccccn3)c(C)c2c1 do in these assays?
Chronic BCR inh: inconclusive; uPA generation: -14%; RGS4 inh: -9%; Eya2 phos inh: 8%; USP2a inh: 1%; KAT2A inh: inconclusive

What do the screens show for `O=S(=O)(O)c1ccc2c(c1)-c1nc-2nc2[nH]c(nc3nc(nc4[nH]c(n1)c1ccc(S(=O)(=O)O)cc41)-c1ccc(S(=O)(=O)O)cc1-3)c1ccc(S(=O)(=O)O)cc21`?
KAT2A inh: 0.63µM*

What do the screens show for `O=S(=O)(O)c1cc(I)c(O)c2ncccc12`?
KAT2A inh: 5.6µM*

Results for O=C(CCC(=O)N1Cc2ccccc2Oc2ncccc21)NCc1ccccc1Cl ?
RGS4 inh: 9%; KAT2A inh: -23%

Results for CC1=CC(=O)C(C(C)C)=C/C1=N/OS(=O)(=O)c1ccccc1 ?
Chronic BCR inh: inconclusive; uPA generation: 4µM*; RGS4 inh: -49%; Eya2 phos inh: 0%; USP2a inh: 0%; KAT2A inh: -18%

Results for CCC(C)(C)NC(=O)c1ccc(Sc2nncn2C)c([N+](=O)[O-])c1 ?
Chronic BCR inh: -2%; uPA generation: 6%; RGS4 inh: -12%; Eya2 phos inh: 2%; USP2a inh: -1%; KAT2A inh: 0%

What do the screens show for `CCCCn1nc(C(=O)NCC(c2cccs2)N2CCOCC2)c2ccccc2c1=O` (centres undefined)?
Chronic BCR inh: inconclusive; uPA generation: 11µM*; RGS4 inh: -10%; Eya2 phos inh: -2%; USP2a inh: 3%; KAT2A inh: -1%

What do the screens show for `CCCCCCCC/C=C\CCCCCCCC(=O)O`?
Chronic BCR inh: -1%; uPA generation: -1%; RGS4 inh: -17%; Eya2 phos inh: -23%; USP2a inh: 0%; KAT2A inh: 32µM*!

What do the screens show for `Cc1c(C(=O)N/N=C/c2ccc(N(C)C)cc2)[nH]c2ccc(Cl)cc12`?
Chronic BCR inh: inconclusive; uPA generation: -13%; RGS4 inh: -12%; Eya2 phos inh: -9%; USP2a inh: -1%; KAT2A inh: -8%

What do the screens show for `CC(C)c1onc(C(=O)N2CCN(C(c3ccccc3)c3ccccc3)CC2)c1[N+](=O)[O-]`?
Chronic BCR inh: 2%; uPA generation: 3.2µM*; RGS4 inh: 15%; Eya2 phos inh: -2%; USP2a inh: 5%; KAT2A inh: -1%

How did CC(C)n1c(=O)[nH][nH]c1=S do in these assays?
Chronic BCR inh: -4%; uPA generation: 3%; RGS4 inh: inconclusive; Eya2 phos inh: -5%; USP2a inh: 3%; KAT2A inh: 14µM*

How did C/C=C/COC(=O)c1[nH]c2c(c1C)C(=O)CC(c1ccc(N(C)C)cc1)C2 (centres undefined) do in these assays?
Chronic BCR inh: -2%; uPA generation: inconclusive; RGS4 inh: -28%; Eya2 phos inh: 4%; USP2a inh: -2%; KAT2A inh: -29%

How did Nc1cccc2c(=O)[nH]ccc12 do in these assays?
KAT2A inh: -13%

What do the screens show for `COc1ccc(-c2nc3cccc(C)n3c2Nc2ccc(C)cc2)cc1`?
RGS4 inh: -1%

High-throughput results deposited in PubChem BioAssay by National Center for Advancing Translational Sciences (NCATS).
